Data reported in publication PMC4336329 (PLoS ONE, 2015).
Screen size: about 310,000 compounds; about 14,000 (4.5%) showed an effect of 50% or more. Effects have a minus sign here. For the sample, strong results were picked, then their nearest neighbours and some compounds at random.

target: human ether-à-go-go-related gene (hERG) potassium channel (human, UniProt Q12809); assay: primary screen, population patch clamp on CHO cells stably expressing hERG; higher = less effect of the substance
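Note: peak tail current of the secondary pulse compared with the same well before compound.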

human ether-à-go-go-related gene (hERG) potassium channel, sequence (Q12809 whole entry, looked up): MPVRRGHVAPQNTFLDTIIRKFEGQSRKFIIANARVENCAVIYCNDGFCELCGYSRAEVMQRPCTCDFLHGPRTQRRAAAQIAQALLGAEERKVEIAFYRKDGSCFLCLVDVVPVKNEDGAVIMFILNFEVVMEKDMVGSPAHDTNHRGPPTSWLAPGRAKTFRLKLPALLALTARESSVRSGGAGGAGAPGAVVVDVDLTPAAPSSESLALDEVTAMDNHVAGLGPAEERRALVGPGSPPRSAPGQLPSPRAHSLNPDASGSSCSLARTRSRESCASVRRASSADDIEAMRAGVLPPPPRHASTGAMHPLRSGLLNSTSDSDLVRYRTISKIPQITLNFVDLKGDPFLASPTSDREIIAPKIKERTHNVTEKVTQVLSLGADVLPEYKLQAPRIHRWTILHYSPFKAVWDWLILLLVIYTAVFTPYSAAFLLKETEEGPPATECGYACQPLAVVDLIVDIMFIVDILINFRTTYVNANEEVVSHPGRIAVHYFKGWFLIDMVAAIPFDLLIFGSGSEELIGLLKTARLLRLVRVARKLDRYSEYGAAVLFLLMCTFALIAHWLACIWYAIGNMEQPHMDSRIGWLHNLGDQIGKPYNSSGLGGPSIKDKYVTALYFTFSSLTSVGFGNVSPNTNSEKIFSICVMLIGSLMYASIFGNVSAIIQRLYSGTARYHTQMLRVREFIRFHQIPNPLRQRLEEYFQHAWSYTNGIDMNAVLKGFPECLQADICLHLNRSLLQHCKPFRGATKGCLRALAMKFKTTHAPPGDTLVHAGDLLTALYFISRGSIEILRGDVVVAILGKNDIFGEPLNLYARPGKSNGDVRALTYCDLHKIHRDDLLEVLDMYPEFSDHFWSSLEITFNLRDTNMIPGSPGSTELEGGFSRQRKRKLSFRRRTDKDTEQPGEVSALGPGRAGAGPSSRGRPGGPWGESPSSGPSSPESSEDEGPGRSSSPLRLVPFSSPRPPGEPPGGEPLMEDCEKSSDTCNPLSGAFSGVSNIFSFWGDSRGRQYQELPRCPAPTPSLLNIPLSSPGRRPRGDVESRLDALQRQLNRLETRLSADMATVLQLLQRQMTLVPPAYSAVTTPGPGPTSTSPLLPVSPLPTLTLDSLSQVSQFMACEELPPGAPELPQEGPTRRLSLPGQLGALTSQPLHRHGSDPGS

Compound	hERG current change (%, negative = inhibition) at 10uM
O=C(NC1CCN(Cc2ccccc2)CC1)C1CCN(S(=O)(=O)c2ccc(Cl)cc2)CC1	-73.2%
O=C1CCCc2ccccc2N1Cc1ccc(Cl)cc1Cl	-18.2%
COC(=O)c1sc(NC(=O)COc2cccnc2[N+](=O)[O-])c(C(=O)OC)c1C	3.81%
CCOC(=O)C1(Cc2ccc(OC)cc2)CCN(S(C)(=O)=O)CC1	25.6%
O=C1CCC(c2ccc3c(c2)CCC3)=NN1	17.3%
O=C(CN1CCN(Cc2ccccc2Cl)CC1)N/N=C/c1ccco1	-21.8%
Cc1nn(Cc2ccccc2)c(Cl)c1/C=C/C(=O)OC(C)C(=O)N1CCCC1 (centres unmarked)	18.7%
CN1CCN(C(=O)c2cnn3c2NC(c2ccccc2)CC3C(F)(F)F)CC1 (centres unmarked)	17.1%
CCN1CCN(CCNC(=O)CCCn2nc(C)c3c(C)n(-c4ccc(C)cc4)nc3c2=O)CC1	0.678%
COCCn1c(=N)c(C(=O)NCc2ccco2)cc2c(=O)n3cc(C)ccc3nc21	-82.1%
C=CCN1CCN(C(=O)c2cc3c(s2)CCCC3)CC1	-19.3%
COc1ccccc1C(=O)NCCC(=O)Nc1nc2ccccc2[nH]1	-12.6%
Cc1cc(C)c(C)c(OCC(=O)N2CCN(c3ccccn3)CC2)c1	-33.6%
Cc1ccccc1C(=O)c1cccn1CC(=O)NCCCN1CCc2ccccc2C1	-78.6%
CCCC(=O)N1CCN(c2ccc(NC(=O)c3cc4ccccc4o3)cc2)CC1	-13.4%
O=S(=O)(c1ccc(NC2CCCCC2)cc1)N1CCOCC1	-23.7%
COc1ccc(CC(=O)NCCS(=O)(=O)N2CCN(c3ccccc3)CC2)cc1	12.7%
COc1ccc(CN2C(=O)c3cccnc3C2=O)cc1S(=O)(=O)N1CCOc2ccc(C)cc21	-11.6%
CCOC(=O)C1CCCN(C(=O)c2cc3c(-c4cccc(OC)c4)nn(C)c3s2)C1 (centres unmarked)	-60.7%
O=c1cc(CN2CCOCC2)c2cc(Cl)ccc2o1	-0.546%
COc1ccc(C(=O)C2CCCN(C(=O)Cn3nc(C)cc3C)C2)cc1F (centres unmarked)	-17.4%
Cn1c(=O)cc(SCC(=O)NCCCN2CCOCC2)c2ccccc21	-2.51%

Compound	hERG current change (%, negative = inhibition) at 10uM
Cc1cc(C)c(C)c(S(=O)(=O)NCc2ccc(C(=O)N3CCOCC3)cc2)c1C	-4.97%
O=C(NC1CC2CCCC(C1)N2C(=O)NC1CCCCC1)c1ccc(F)cc1 (centres unmarked)	4.98%
CC1CCN(c2nc3c(c(=O)[nH]c(=O)n3C)n2Cc2ccccc2)CC1	7.99%
Cc1ccc(NC(=O)CSc2nc(=O)n(Cc3ccncc3)c3c2CCC3)c(C)c1	-26.1%
COc1ccc(C(=O)c2cn[nH]c2-c2ccc(C)cc2O)cc1	-2.49%
CC(Oc1cccc(Cl)c1)C(=O)Nc1ccc(S(=O)(=O)NC2=NCCCCC2)cc1 (centres unmarked)	-22.5%
O=C(NCCCl)NNc1c(Cl)cc(Cl)cc1Cl	10.3%
Cc1cc(C)n(-c2cc(C(C)(C)C)nc3c(-c4ccccc4)cnn23)n1	14.6%
Cc1ccc(OCC(=O)Nc2ccc3c(c2)nc(CCN2CCN(C)CC2)n3C)cc1	-55.6%
CN(C)CCCN(C(=O)c1ccc(C(=O)c2ccccc2)cc1)c1nc2cc3c(cc2s1)OCCO3.Cl	-50%
O=C1NCC(COc2ccc([N+](=O)[O-])cc2)O1 (centres unmarked)	-78.4%
Nc1nc(NC(=O)c2ccccc2)nn1-c1ccccc1	-70.9%
CN(C1CCCCC1)S(=O)(=O)c1cccc(C(=O)OCC(=O)NC2CCCc3ccccc32)c1 (centres unmarked)	-13.9%
Cc1ccc(NC(=O)CSc2nc3ccccc3c(=O)n2CCCC(=O)NCCCN2CCOCC2)cc1C	-69.1%
O=C(Nc1ccn(-c2ccccc2)n1)c1ccc(Cl)cc1	-8.56%
COC(=O)c1ccc(Oc2nc(NC(C)(C)C)nc(N3CCOCC3)n2)cc1	-16.1%
O=C(CN1CCN(Cc2ccc(Cl)cc2)CC1)N/N=C/c1ccccc1F	-68.7%
Nc1ccccc1NC(=O)NC(=O)c1ccccc1	12.5%
COc1ccc(NS(=O)(=O)c2ccc(O)c(NC(=O)c3ccc(S(=O)(=O)N4CCCCCC4)cc3)c2)cc1	1.73%
COc1cccc(OC)c1OCCN1CCN(C(=O)c2ccco2)CC1.Cl	-16.2%
Cc1cc(-c2ccc(C)c(S(=O)(=O)NCC3CCN(Cc4ccccc4F)CC3)c2)on1	-52.8%
CC(/C=N/NC(=O)c1ccncc1)=C\c1ccccc1	9.78%

Compound	hERG current change (%, negative = inhibition) at 10uM
COc1ccc(CN(CC(=O)NCc2ccc3c(c2)OCO3)C(=O)c2csnn2)cc1	-39.8%
CC(=O)c1ccc(N2CCN(S(=O)(=O)c3ccc4ccccc4c3)CC2)cc1	3.28%
COc1ccc(N(C(C)=O)C2C=CS(=O)(=O)C2)c(OC)c1 (centres unmarked)	9.14%
Brc1ccccc1CNCCc1ccc2c(c1)OCO2	0.404%
Cc1c(C(c2cccc([N+](=O)[O-])c2O)c2c(C)n(C)n(-c3ccccc3)c2=O)c(=O)n(-c2ccccc2)n1C	-2.28%
CCc1ccc(CN(C)C(=O)c2cc(=O)c3ccccc3o2)cc1	-66.4%
O=[N+]([O-])c1ccc2c(c1N1CCCCC1)=NC1(CCCCC1)[N+]=2[O-]	-8.78%
O=C(Nc1ccc(S(=O)(=O)NCc2cccnc2)cc1)c1ccco1	10.2%
O=[N+]([O-])c1ccc(S(=O)(=O)NCCCc2ccccc2)cc1	-64.6%
CC(=O)Nc1ccc(Nc2ncnc3c2cnn3-c2ccccc2)cc1	12.9%
CCc1c(C)nc2ncnn2c1N1CCCC(C(=O)Nc2cc(F)ccc2C)C1 (centres unmarked)	-40.6%
CCCCN(CCCC)c1nc(-c2ccncc2)nc2ccccc12	-0.281%
CC(=O)Nc1ccc(NC(=O)C2CCCN(C(=O)c3ccc(Cl)cc3)C2)cc1 (centres unmarked)	6.47%
CC(=O)Nc1cccc(NC(=O)CSc2nc(=O)n(CCN3CCOCC3)c3c2CCC3)c1	-2.96%
CC(=O)Nc1ccc(S(=O)(=O)N2CC(=O)NC(=O)C2)cc1	29.9%
Cc1ccc(NC(=Nc2ccc(Br)cc2)N2CCOCC2)cc1C	-63.8%
COc1ccc(C(Nc2cccc([N+](=O)[O-])c2)P(=O)(OC(C)C)OC(C)C)cc1 (centres unmarked)	-31.5%
Cc1csc(NC(=O)CSc2ccc(-c3ccccn3)nn2)n1	-73.6%
CC(=O)Nc1ccc(NC(=O)C(C)Sc2nc3ccccc3c(=O)n2CC2CCCO2)cc1 (centres unmarked)	7.41%
COc1cc(-c2nc(-c3cccc(C)c3)no2)cc(OC)c1OC	0.668%
CCN1C(=O)/C(=C/c2ccc(OC)c(OC)c2)N=C1SCC(=O)NCc1ccco1	-15.1%
Cc1ccc(NC(=O)c2ccc(C)c(S(=O)(=O)N3CCOCC3)c2)nc1	-6.9%

Compound	hERG current change (%, negative = inhibition) at 10uM
CC(=O)c1ccc(OCC(O)CN2CCN(Cc3ccccc3)CC2)cc1.Cl (centres unmarked)	-48.2%
Cc1cccc(-c2cc3nc(C)cc(NCCCN(C)C)n3n2)c1	-38.1%
CC(=O)Nc1ccc(S(=O)(=O)N(C)Cc2ccccc2)cc1	-12.7%
Cc1ccccc1S(=O)(=O)Cc1ccc(C(=O)NCCN(C)Cc2ccccc2)o1	-48.5%
CCC(=O)NN1CCN(c2ccncc2S(=O)(=O)N2CCCCC2)CC1	5.14%
CN(C)CCNC(C(=O)Nc1cccc(S(=O)(=O)N2CCOCC2)c1)c1ccccc1 (centres unmarked)	-70.3%
Cc1ccc(C(=O)NC2CC3CCCC(C2)N3Cc2ccccc2)cc1 (centres unmarked)	-40.4%
O=C(Nc1ccc2ccccc2c1)c1ccc(NS(=O)(=O)c2ccc(Br)s2)cc1	12%
Cc1cc(NO)c(C(C)C)cc1N=O	-2.87%
CCOc1ccc(NC(=O)C(=O)NCC2CCCN2CC)cc1 (centres unmarked)	-16.4%
C=CCOc1cccc(C2NC(=O)c3ccccc3O2)c1 (centres unmarked)	21.4%
O=C(O)CCC(=O)c1ccc2c(c1)OCCO2	1.89%
COCC(=O)Nc1nnc(COc2ccc(Cl)cc2)s1	-0.556%
Cn1c(SCC(=O)Nc2ccc(F)cc2)nnc1C1CC1	4.27%
CCc1nc(N2CCCCC2)c2oc3ccccc3c2n1.Cl	6.57%
O=C(Nc1cccc(Cl)c1Cl)c1snnc1-c1ccccc1	7.74%
CCOC(=O)c1c(NC(=O)C(NCCN(C)C)c2ccccc2)sc2c1CCCC2 (centres unmarked)	-73.2%
CC12CCC(C(N)=O)(c3nc4ccccc4nc31)C2(C)C (centres unmarked)	-4.08%
Cc1cccn2c(=O)c3cc(C(=O)NCCN4CCOCC4)c(=N)n(Cc4cccnc4)c3nc12	-18.4%
CCCSc1nsc(NC(=O)C(c2ccccc2)c2ccccc2)n1	19.3%
